Reference: PMC5540273 (PLoS ONE, 2017)

What was measured:
Details in all cases: concentration: 1 μM,replicates: in singlicate; n = 1
[1] = tested on: JAK1(JH2domain-pseudokinase)
[2] = tested on: JAK2(JH1domain-catalytic)
[3] = tested on: JAK3(JH1domain-catalytic)
JNK1 = tested on: T1, JNK1
T1 construct: gene MAPK8

JNK2 = tested on: T2, JNK2
T2 construct: gene MAPK9

JNK3 = tested on: T3, JNK3
T3 construct: gene MAPK10

KIT-autoinhibited = tested on: KIT-autoinhibited
KIT = tested on: KIT
LATS1 = tested on: LATS1
LATS2 = tested on: LATS2
LCK = tested on: LCK
LIMK1 = tested on: LIMK1
LIMK2 = tested on: LIMK2
LKB1 = tested on: T4, LKB1
T4 construct: gene STK11

LOK = tested on: T5, LOK
T5 construct: gene STK10

LRRK2 = tested on: LRRK2
LTK = tested on: LTK
LYN = tested on: LYN
LZK = tested on: T6, LZK
T6 construct: gene MAP3K13

MAK = tested on: MAK
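Further: KINOMEscan kinase panel screen.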

Structure (SMILES)	%Inh [1] [%]	%Inh [2] [%]	%Inh [3] [%]	%Inh (JNK1) [%]	%Inh (JNK2) [%]	%Inh (JNK3) [%]	%Inh (KIT-autoinhibited) [%]	%Inh (KIT) [%]	%Inh (LATS1) [%]	%Inh (LATS2) [%]	%Inh (LCK) [%]	%Inh (LIMK1) [%]	%Inh (LIMK2) [%]	%Inh (LKB1) [%]	%Inh (LOK) [%]	%Inh (LRRK2) [%]	%Inh (LTK) [%]	%Inh (LYN) [%]	%Inh (LZK) [%]	%Inh (MAK) [%]
Cn1ccc2ncnc(Oc3ccc(NC(=O)Nc4cnn(C(C)(C)C)c4)c(Cl)c3)c21	0	11	15	2	10	0	35	99.8	100	2	71	1	8	9	99.9	0	12	71	0	0
CS(=O)c1ccc(-c2coc3ccc(-c4n[nH]c(=O)o4)cc23)cc1 (stereo not shown)	3	23	23	23	20	16	0	0	11	21	0	0	0	16	99.7	13	0	16	2	0
Cn1cc(-c2cccc3c(N)c(C(N)=O)nnc23)cn1	61	32	38	14	5	8	16	5	3	0	5	2	7	0	15	57	29	12	0	0
CC(=O)c1c(-c2ccncc2)[nH]c(-c2ccncc2)c1C [GW493036]	0	20	0	25	8	11	0	0	7	4	0	0	1	0	0	26	0	0	42	34
CN(c1ccc2c(c1)nc(NCc1ccc(F)cc1)n2C)c1ccnc(Nc2ccc(CS(C)(=O)=O)cc2)n1.Cl [GW813244]	56	54	100	42	39	0	69	99.9	10	0	67	33	0	29	99.5	0	48	68	0	2
CCN1CCN(CCCC(=O)Nc2n[nH]c3nc(-c4ccc(O)cc4)c(Br)cc23)CC1 [SB-731579]	0	80	87	55	38	34	15	31	0	0	66	0	0	23	13	0	20	0	0	35
O=C(NCC1CC1)c1ccc(-c2cc(C(=O)NC3CC3)ccc2F)cc1 [GW810445]	0	12	0	0	0	0	0	0	0	0	0	0	0	68	5	71	28	0	0	0
CC(C(=O)NC1CCN(c2ccnc(Nc3ccc(F)cc3)n2)C1)c1ccc(Cl)cc1 (stereo not shown) [GSK1379713]	0	7	0	2	0	0	0	10	0	0	22	0	0	0	0	14	0	0	0	12
